Bioassay records as filed in PubChem.
Most compounds without a hit are left out; they make up all but 7.9% or so of the library.
M1 agonist: activates the M1 muscarinic receptor | 3% of 64,000 active | AID 626 | CHO-M1 cells, Fluo-4 calcium fluorescence, agonist mode; active compounds read high | B-score at 10 µM;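 active = fluorescence rise, raw or as B-score row- and column-corrected plate score, outside the 99.7% band of its plate's samples, either direction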
Cav3 T inh: blocks human Cav3.2 T-type calcium channel | O95180 | Cav3.2-expressing cells, Fluo-4 calcium fluorescence FDSS; active compounds read low | B-score at 10 µM | 4% of 100,000 active;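 active = single-dose well whose peak fluorescence ratio is a statistical outlier from its plate by either plate-standardised score or position-corrected B-score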
HER2 expr 66K: lowers expression of human Her2 kinase; HER2 level % of control, % at 10 µM; 0.69% of 65,000 active; SKBR-3 HER2 protein level, AlphaScreen, 18-24 h; active compounds read low; AID 645; P04626;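 active = HER2 level under 5% of the carrier-only control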;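 also: 100% = DMSO carrier and 0% = 500 nM PU-H71 HSP90 inhibitor; lower value means stronger loss of Her2 protein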
M1 antag: antagonists of rat M1 muscarinic receptor; CHO-M1 cells, Fluo-4 calcium, ACh EC80 antagonist mode; active compounds read low; B-score at 10 µM; 3.4% of 64,000 active; AID 628;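 active = calcium fluorescence response, raw or row-and-column corrected B-score, differing from the plate sample mean either way at a set confidence level, mostly lower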
PLAP act: activates human placental alkaline phosphatase; P05187; activation fold at 20 µM; 1.2% of 96,000 active; purified PLAP enzyme, luminescent substrate read-out; active compounds read high; in the data active = activation fold above about 2
Target sequence (P05187 whole entry, looked up): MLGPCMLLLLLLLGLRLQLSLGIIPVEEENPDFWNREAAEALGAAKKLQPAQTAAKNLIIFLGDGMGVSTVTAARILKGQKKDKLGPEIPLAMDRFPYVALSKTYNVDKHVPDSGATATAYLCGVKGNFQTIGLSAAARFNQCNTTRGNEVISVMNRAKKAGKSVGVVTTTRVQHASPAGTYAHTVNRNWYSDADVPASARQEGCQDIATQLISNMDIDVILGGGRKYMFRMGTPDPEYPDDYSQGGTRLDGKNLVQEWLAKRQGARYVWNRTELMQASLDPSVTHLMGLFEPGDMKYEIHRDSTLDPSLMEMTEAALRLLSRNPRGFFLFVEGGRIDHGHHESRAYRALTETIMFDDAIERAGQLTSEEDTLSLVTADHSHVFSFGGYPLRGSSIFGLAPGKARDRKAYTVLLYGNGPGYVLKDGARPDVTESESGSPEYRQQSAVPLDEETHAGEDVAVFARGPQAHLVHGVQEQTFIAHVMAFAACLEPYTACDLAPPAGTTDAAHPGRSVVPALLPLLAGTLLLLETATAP
* hit, by the source's call; nt = no result shown.

SMILES | M1 agonist | Cav3 T inh | HER2 expr 66K | M1 antag | PLAP act
Cc1ccc(-c2c3c(=O)n(C)c(=O)n(C)c3c3c(C)cc(C)nn23)cc1 | 9.5* | nt | 99 | -13* | nt
Cc1cc(C)c(C(=O)C2OC(=O)C(C)(C)C(=O)C2(C)C)c(C)c1 (stereo not given) | nt | nt | nt | nt | 1.6
CCc1ccc2[nH]c(=O)c(CN(Cc3ccccc3OC)C(=O)Nc3ccccc3OC)cc2c1 | nt | -5.2* | nt | nt | 1.3
COc1cccc(NC(=O)CSc2nnc(Cc3cccs3)n2-c2ccc(C)cc2)c1 | nt | -3.2 | nt | nt | 1.5
Cc1nc2ccccn2c1/C(O)=C1\C(=O)C(=O)N(CCCN(C)C)C1c1ccc(Cl)cc1 (stereo not given) | -0.94 | nt | 107 | 1.3 | nt
O=C(c1ccc(Cl)cc1)N1CCC(O)(CSc2ccccc2)CC1 | nt | nt | nt | nt | 1.2
CCN(CC)C(=O)c1sc(NC(=O)C(Sc2ccccc2)c2ccccc2)c(C(=O)OC(C)C)c1C (stereo not given) | nt | -4.5* | nt | nt | 1.6
Cc1nn(Cc2ccccc2)c(Cl)c1C(=O)OCc1nnc(-c2ccccc2)o1 | -1.2 | -5* | 89 | -0.42 | 1.5
CCOC(=O)C(NC(=O)CC)(Nc1nc2c(s1)CCCC2)C(F)(F)F (stereo not given) | nt | 0.36 | nt | nt | nt
Cc1cccc(NC(=S)NC(=O)CCc2ccccc2)c1C | nt | -0.22 | nt | nt | 1.2
Cc1ccc(OCc2nnc(SCC(=O)c3ccccc3)n2-c2ccccc2)cc1 | nt | -4.4* | nt | nt | nt
CC(C)C(=O)N1CCC(CN=Cc2c(O)n(C3CCCCC3)c(=O)n(C3CCCCC3)c2=O)CC1 | 1.7 | -11* | 40 | 0.032 | 1.5
CCNC(=O)CN(CCc1ccccc1)S(C)(=O)=O | -0.1 | -0.093 | 111 | -1.7 | 0.9
CCN(CC(=O)Nc1ccc(OC)c(OC)c1)S(=O)(=O)c1ccc(C)cc1 | -0.86 | 1 | 90 | 0.26 | 1
CCCCN(C(=O)Nc1ccc(OCC)cc1)C1CCN(C(C)=O)CC1 | nt | -0.1 | nt | nt | 1.1
O=C(c1ccc(COc2ccccc2Cl)o1)N1CCN(Cc2ccc3c(c2)OCO3)CC1 | 2.6 | -4.9* | 56 | -0.2 | 1.3
O=C(C1CCCN(c2ncccn2)C1)N1CCc2ccccc21 (stereo not given) | -0.53 | -0.021 | 81 | 0.11 | 1.3
COc1cccc(NC(=O)CSc2nnc(-c3ccoc3C)n2-c2ccccc2)c1 | nt | -6.2* | nt | nt | 0.9
COc1ccc(NC(=S)NNC(=O)Cn2nc([N+](=O)[O-])cc2C)cc1 | nt | -0.067 | nt | nt | 2.2*
COc1ccc(C2Nc3ccccc3C(=O)N2Cc2ccco2)cc1CN1C(=O)c2ccccc2C1=O (stereo not given) | -0.97 | -0.038 | 63 | -0.55 | 1.3
COc1ccc(-c2nc(CSCC(=O)N3CCN(C(=O)c4ccco4)CC3)c(C)o2)cc1OC | 0.14 | 0.28 | 70 | 0.054 | 1.6
CNC(=O)NC(=O)CSc1nc2cc(C(=O)OC)ccc2c(=O)n1-c1ccccc1 | 1.1 | -1.6 | 163 | -0.059 | 0.8
CCOC(=O)CCc1cnccc1-c1cccc(OC)c1O | nt | -0.18 | nt | nt | nt
CN(C)c1ccc(/C=C(\C#N)C(=O)Nc2nc3c(s2)CCN(Cc2ccccc2)C3)cc1 | nt | -4* | nt | nt | 1
c1ccc(C(c2nnnn2Cc2ccco2)N2CCN(C3CCCC3)CC2)cc1 (stereo not given) | 0.14 | 0.4 | 127 | -0.49 | 1.7
SMILES | M1 agonist | Cav3 T inh | HER2 expr 66K | M1 antag | PLAP act
Cc1c2cc(O)c(=O)cc-2oc2cc(O)c(O)cc12 | nt | -3.9* | nt | nt | 0.6
c1ccc2c(c1)ncn2-c1ncnc2sc3c(c12)CCCC3 | nt | -1.3 | nt | nt | 1
Cc1ccc(-c2csc3ncnc(SCC(=O)Nc4nnc(C)s4)c23)cc1 | nt | 0.001 | nt | nt | 1.1
O=C(N/N=C/c1ccc(O)c(O)c1)c1ccc(CSc2cccc3cccnc23)cc1 | nt | 0.29 | nt | nt | 1.3
CSc1ccc(Cl)c(C(=O)Nc2ccc(OCC(N)=O)cc2)c1 | nt | 0.69 | nt | nt | 0.9
CCOc1ccc(CC(=O)NNC(=S)Nc2ccccc2)cc1Br | nt | -7.4* | nt | nt | 1.5
Cc1cccc(C(=O)NNC2=C(C(=O)C(F)(F)F)CCC2)c1O | nt | -8* | nt | nt | 2.3*
CCOc1ccc(NC(=O)CN(C)CC(=O)Nc2ccccc2C#N)cc1OCC | 0.51 | 0.5 | 115 | 0.13 | 1.8
Cn1c(C(=O)NCCN2CCOCC2)cc2c(=O)n(C)c3ccccc3c21 | 0.095 | 0.25 | 100 | 0.4 | 1.4
CCN1C(=O)CC(C(=O)Nc2ccc(F)cc2)SC1=Nc1ccc2c(c1)OCO2 (stereo not given) | -0.032 | -1.5 | -27* | 0.051 | 1
C#CCSc1nnc(-c2sc(-c3ccccc3)nc2C)n1C | nt | 1.1 | nt | nt | 0.8
COc1cc(NC(=O)c2ccc3c(c2)OCO3)c2ncccc2c1 | 0.47 | 0.84 | nt | -0.52 | nt
O=C(NCC(=O)N(c1ccc2c(c1)OCCO2)C(C(=O)NC1CCCC1)c1ccco1)c1ccco1 (stereo not given) | -0.35 | -0.65 | 99 | -0.025 | nt
O=C(COc1ccc(N2CC(C(=O)O)CC2=O)cc1)Nc1cccc(C(F)(F)F)c1 (stereo not given) | -0.29 | 1.4 | 74 | 0.42 | 0.9
CSc1nc2n(n1)C(c1cc(Br)ccc1F)C(C(=O)N(C)C)=C(C)N2 (stereo not given) | 0.13 | -0.056 | 87 | 1.6* | 1.2
CCOc1ccc(C2/C(=C(\O)c3cccc(OC)c3)C(=O)C(=O)N2c2cc(C)on2)cc1OC (stereo not given) | -0.43 | 0.091 | 88 | 0.097 | 1
COc1cccc(C(=O)Nc2cc(NC(=O)c3ccco3)ccc2OC)c1 | 0.74 | -0.14 | 105 | -0.015 | 0.7
CCCC(c1nnnn1Cc1ccc(OC)cc1)N1CCN(c2ccccc2OC)CC1 (stereo not given) | 1.8 | -5.1* | 81 | -0.78 | 1.4
CCOc1ccc(N2C(=O)CC(Sc3nc(C)cc(C)c3C#N)C2=O)cc1 (stereo not given) | -0.96 | -0.17 | -9.9* | 0.61 | 0.9
CCCN(CCC)C(=O)CSc1nc2n[nH]c(C)c2c(=N)n1-c1ccc(OCC)cc1 | 1.4 | -6.2* | 61 | 0.38 | 1
O=C(CS(=O)(=O)c1c[nH]c2ccccc12)NC1CCCCC1 | nt | 0.91 | nt | nt | 0.8
CCCCn1c2nc3ccccc3nc2c2c(=O)n(CCC)cnc21 | -0.026 | 1.8 | 76 | -0.17 | 0.9
C/C(=C\C(=O)c1ccncc1)Nc1ccccc1O | -0.64 | -5.7* | 87 | -0.1 | 0.9
CC(=O)Nc1ccc(-c2nnc(SCc3c(C)cc(C)cc3C)n2C)cc1 | nt | 0.61 | nt | nt | 1.8
Cc1nc2nc(SCC(N)=O)[nH]c2cc1Br | -0.66 | nt | 87 | 0.59 | 2.2*
SMILES | M1 agonist | Cav3 T inh | HER2 expr 66K | M1 antag | PLAP act
Nn1c(Cc2cccc3ccccc23)nnc1SCn1nnc2ccccc2c1=O | nt | 0.014 | nt | nt | 1.6
C=CCc1ccc(OCCOc2ccc(/C=N/n3cnnc3)cc2OCC)c(OC)c1 | nt | 0.56 | nt | nt | 1.5
COc1ccccc1CNC(=O)/C=C/c1cc2c(cc1Br)OCO2 | nt | 0.071 | nt | nt | 1.1
Cc1ccc(OCCn2c(CCNC(=O)C(C)C)nc3ccccc32)cc1 | nt | -6.9* | nt | nt | 1.2
CCCN1C2CCCC1CC(NC(=O)c1cc(OC)c(OC)c(OC)c1)C2 (stereo not given) | 0.35 | 0.8 | 103 | -2.6 | 1.2
CN(C)c1nc(SCCOC(=O)Nc2ccccc2)nc(N(C)C)n1 | -0.19 | -4.7* | 114 | -0.83 | 1.6
